# Where “and” joins values, the source holds several entries; their conditions need not be identical. Identical values can stand only once. Inconclusive results are not listed. Where a call stands in place of a potency, no number is given. Unmarked numbers belong to inactive results. Calls of active or inactive are those of the source. Calls follow the shape of the dose curve; as a rule, active = well fitted curve in the direction sought with a large enough effect; inconclusive = small, poorly fitted or top-dose-only effect, or another doubt; inactive = no such curve, though single readings can be large; an effect the other way counts as inactive or inconclusive. Numbered stars: 1 amine (or outer) side, 2 acyl side, 3 side chain; on linkers, the order of the positions; unused ones are H or OH. Bridge positions count the residues as written; N and C are the ends. Square brackets hold non-standard residues; d marks the D form. Peptide text beside a SMILES is read from it. I, II: the chains in the order shown. Actinocin(9to1) = Cc1c2oc3c(C)ccc(C(=O)[*:1])c3nc-2c(C(=O)[*:2])c(N)c1=O; NMeV = CN[CH](C(=O)O)C(C)C; Sar = CNCC(=O)O
# Legend:
# [1] = Viability qHTS for spleen associated tyrosine kinase inhibitor (SYKi) naive MV4-11 cells (AID 1963823); also: nearly all actives have a fitted effect of over 40% in size
# Method in brief: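 Seeding of 500 SYKi-naive MV4-11 cells per well onto pre-dispensed compounds preceded a 72 hr incubation at 37 C. Luminescent CellTiter-Glo signal, read after 10 min at room temperature, reflected viable cells.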
# [2] = Viability qHTS for spleen associated tyrosine kinase inhibitor (SYKi) drug resistant MV4-11 cells (AID 1963824); also: nearly all actives have a fitted effect of over 35% in size
# Method in brief: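 CellTiter-Glo luminescence, read 10 min after reagent addition, reports viability after a 72 hr compound exposure. Cells are an MV4-11 line made resistant to SYK inhibition, seeded at 500 per well onto compound-containing plates.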
# [3] = Quantitative highthroughput screen to assess conditional lethalithy of NOMO1 cells grown in RPMI1640 with untreated serum (RPMI+s) (AID 1963876); also: nearly all actives have a fitted effect of over 35% in size
# Method in brief: (§1)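 Each medium arm—HPLM with 10% dialyzed FBS, or RPMI1640 with 5 mM glucose and 10% untreated or dialyzed FBS—was screened against an 11-point, 3-fold compound titration for 48 h at 37 °C, with CellTiter-Glo luminescence as endpoint.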
# [4] = Quantitative highthroughput screen to assess conditional lethalithy of NOMO1 cells grown in RPMI1640 with dialyzed fetal bovine serum (RPMI+ds) (AID 1963877); also: nearly all actives have a fitted effect of over 30% in size; as to Viability: series mostly up to about 46 µM
# Method in brief: as §1
# [5] = Quantitative highthroughput screen to assess conditional lethalithy of NOMO1 cells grown in Human Plasma-Like Medium with dialyzed fetal bovine serum (HPLM+ds) (AID 1963878); also: nearly all actives have a fitted effect of over 35% in size
# Method in brief: as §1
# [6] = Quantitative highthroughput screen to assess conditional lethalithy of P12 Ichikawa cells grown in Human Plasma-Like Medium with dialyzed fetal bovine serum (HPLM+ds) (AID 1963879); conditions: Potency: viability; also: nearly all actives have a fitted effect of over 35% in size; as to Viability: series mostly up to about 46 µM
# Method in brief: as §1
# [7] = Quantitative highthroughput screen to assess conditional lethalithy of P12 Ichikawa cells grown in RPMI1640 with dialyzed fetal bovine serum (RPMI+ds) (AID 1963880); conditions: Potency: P12-Ichikawa viability; also: nearly all actives have a fitted effect of over 35% in size
# Method in brief: as §1
# [8] = Quantitative highthroughput screen to assess conditional lethalithy of P12 Ichikawa cells grown in RPMI1640 with untreated serum (RPMI+s) (AID 1963881); conditions: Potency: viability; also: nearly all actives have a fitted effect of over 35% in size; as to Viability: series mostly up to about 46 µM
# Method in brief: as §1
# [9] = Quantitative highthroughput screen to assess conditional lethalithy of SEM cells grown in Human Plasma-Like Medium with dialyzed fetal bovine serum (HPLM+ds) (AID 1963882); also: nearly all actives have a fitted effect of over 35% in size; as to Viability: series mostly up to about 46 µM
# Method in brief: as §1
# [10] = Quantitative highthroughput screen to assess conditional lethalithy of SEM cells grown in RPMI1640 with unreated serum (RPMI+s) (AID 1963883); also: nearly all actives have a fitted effect of over 35% in size
# Method in brief: as §1
# [11] = Quantitative highthroughput screen to assess conditional lethalithy of SEM cells grown in RPMI1640 with dialyzed fetal bovine serum (RPMI+ds) (AID 1963884); also: nearly all actives have a fitted effect of over 35% in size; as to Viability: series mostly up to about 46 µM
# Method in brief: as §1
# [12] = Cellular viability qHTS for adrenocortical cancer (ACC) cell line NCI-H295R (AID 1963990); also: nearly all actives have a fitted effect of over 60% in size
# Method in brief: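 IC50 and maximal efficacy derive from four-parameter logistic modelling of titration curves, with reads scaled between DMSO-only wells (0%) and doxorubicin hydrochloride (100% inhibition). Compounds spanned up to 46 uM over 48 h.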
# [13] = Cellular viability qHTS for adrenocortical cancer (ACC) cell line SW-13 (AID 1963989); conditions: SW-13 ACC cells viability, CellTiter-Glo, 48 h; activity (max response): hits give low values; also: nearly all actives have a fitted effect of over 65% in size;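 as to activity (max response): cells grown in serum-free medium with ITS supplement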
# Method in brief: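 Luminescent ATP read-out (CellTiter-Glo, 20 min at room temperature) measured metabolically competent SW-13 cells after 48 h compound treatment. Final concentrations spanned up to 46 uM; bortezomib served as positive control.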
# Potency is read from the fitted curve at half-maximal effect.
SMILES,Potency [1],Potency [2],Potency [3],Potency [4],Potency [5],Potency [6],Potency [7],Potency [8],Potency [9],Potency [10],Potency [11],Potency [12],Potency [13],activity (max response) [13]
CNC[C@H](O)c1ccc(O)c(O)c1,inactive,inactive,inactive,inactive,inactive,inactive,inactive,inactive,inactive,inactive,inactive,inactive,–,–
O=C(CCCCCCNC(=O)c1cnc(N(c2ccccc2)c2ccccc2)nc1)NO,2950 nM (active),2.35 µM (active),18700 nM (active),16600 nM (active),14800 nM (active),6620 nM (active),5900 nM (active),7430 nM (active),7430 nM (active),5900 nM (active),–,14.1 µM (active),15.8 µM (active),–
Cc1ccc(C(=O)c2cc(O)c(O)c([N+](=O)[O-])c2)cc1,20900 nM (active),23.5 µM (active),inactive,inactive,inactive,inactive,inactive,inactive,inactive,inactive,inactive,23.1 µM (active) and 31.6 µM (active),–,–
CC(C)(C)c1cnc(CSc2cnc(NC(=O)C3CCNCC3)s2)o1,296 nM (active),0.332 µM (active),1050 nM (active),935 nM (active),590 nM (active),166 nM (active),1320 nM (active),1180 nM (active),662 nM (active),935 nM (active),833 nM (active),7.94 µM (active),0.631 µM (active),–
CC(C(=O)O)c1cccc(C(=O)c2ccccc2)c1 (configuration not stated),inactive,inactive,inactive,inactive,inactive,inactive,inactive,inactive,inactive,inactive,–,inactive,–,3.98% and 6.3%
Cc1cnc(C(=O)O)c[n+]1[O-],inactive,inactive,inactive,inactive,inactive,inactive,inactive,inactive,inactive,inactive,inactive,inactive,–,-15.7%
Nc1ccccc1NC(=O)c1ccc(CNc2nccc(-c3cccnc3)n2)cc1,291 nM (active),0.231 µM (active),2640 nM (active),2350 nM (active),2350 nM (active),2090 nM (active),2350 nM (active),2090 nM (active),743 nM (active),833 nM (active),662 nM (active),0.355 µM (active),3.98 µM (active),–
N=c1ccn2c(n1)O[C@H]1[C@@H](O)[C@@H](CO)O[C@H]12,2950 nM (active),3.32 µM (active),2960 nM (active),1480 nM (active),1480 nM (active),132 nM (active),132 nM (active),118 nM (active),132 nM (active),132 nM (active),93.5 nM (active),inactive,–,–
COc1cc(C[C@@H](CO)[C@H](CO)Cc2ccc(O)c(OC)c2)ccc1O,inactive,inactive,inactive,inactive,inactive,inactive,inactive,inactive,inactive,inactive,inactive,inactive,–,-8.41%
Cn1cnc(=N)c2[nH]cnc21,inactive,inactive,7430 nM (active),6620 nM (active),4690 nM (active),7430 nM (active),7430 nM (active),7430 nM (active),3320 nM (active),2350 nM (active),3320 nM (active),inactive,–,5.87%
C[C@@H](NCCCc1cccc(C(F)(F)F)c1)c1cccc2ccccc12,10600 nM (active),13.3 µM (active) and 7.42 µM (active),inactive,inactive,inactive,inactive,inactive,inactive,inactive,–,inactive,5.17 µM (active) and 8.91 µM (active),20.6 µM (active) and 25.1 µM (active),–
"Cc1c2oc3c(C)ccc(C(=O)NC4C(=O)NC(C(C)C)C(=O)N5CCCC5C(=O)N(C)CC(=O)N(C)C(C(C)C)C(=O)OC4C)c3nc-2c(C(=O)NC2C(=O)NC(C(C)C)C(=O)N3CCCC3C(=O)N(C)CC(=O)N(C)C(C(C)C)C(=O)OC2C)c(N)c1=O (configuration not stated) (I: TVP[Sar][NMeV] / II: TVP[Sar][NMeV]; ester I:1-I:C, II:1-II:C; linker I:N-II:N via Actinocin(9to1); configuration not given here)",1.4 nM (active),0.001 µM (active),inactive,inactive,inactive,inactive,inactive,inactive,inactive,inactive,inactive,0.802 µM (active),0.009 µM (active),–
CC(NCCc1ccc(O)cc1)C(O)c1ccc(O)cc1 (configuration not stated),inactive,inactive,inactive,inactive,inactive,inactive,inactive,inactive,inactive,inactive,–,inactive,–,-9.55%

# Reference: PubChem BioAssay (NCATS)
